From PubChem BioAssay
Sm TGR block: qHTS Assay for the Inhibitors of Schistosoma Mansoni Peroxiredoxins; actives 3% (n = 360,000); AID 485364, 2010; purified TGR, DTNB reduction, TNB absorbance 405 nm; Potency, µM (doses to about 114 µM), actives largely listed as inhibitors; further: nearly all actives have a fitted effect of over 60% in size
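TGR 20 nM + NADPH 100 uM (dispensed conc.), cpd preinc 15 min RT; start with NADPH (500 uM addition) then DTNB (15 mM addition). Kinetic TNB absorbance, 405 nm filter. Four-parameter Hill fit across titration.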
Giardia FBPA inh: qHTS Assay for Inhibitors of Fructose-1,6-bisphosphate Aldolase from Giardia Lamblia | purified Giardia FBPA | actives 0.71% (n = 290,000) | Potency, µM (series often up to 59.6 µM), hits mostly inhibitors; further: nearly all actives have a fitted effect of over 55% in size
Target sequence (A8B2U2 whole entry, looked up): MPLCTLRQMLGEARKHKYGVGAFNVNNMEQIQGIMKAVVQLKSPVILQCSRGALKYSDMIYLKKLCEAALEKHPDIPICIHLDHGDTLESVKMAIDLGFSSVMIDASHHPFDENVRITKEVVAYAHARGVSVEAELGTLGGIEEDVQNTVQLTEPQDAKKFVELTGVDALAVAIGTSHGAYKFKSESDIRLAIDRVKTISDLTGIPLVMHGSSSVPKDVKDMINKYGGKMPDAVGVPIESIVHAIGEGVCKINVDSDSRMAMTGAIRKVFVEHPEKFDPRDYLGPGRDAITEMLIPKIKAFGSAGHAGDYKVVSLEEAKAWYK
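Giardia FBPA (40 nM reagent) was preincubated 10 min at RT with compound (up to 57.5 uM final), then substrate plus GAPDH/TPI/NAD/arsenate coupling system with diaphorase/resazurin was added; resorufin fluorescence (525/598 nm) was read after 20 min.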
NS1 inh: qHTS Assay for Inhibitors of Influenza NS1 Protein Function. Potency, µM (doses to about 46.1 µM). actives 0.4% (n = 270,000). AID 2326, 2010; calls by dose curve; further: actives are rising curves; nearly all actives have a fitted effect of over 50% in size
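S. cerevisiae expressing influenza A NS1, grown in glucose, washed, then diluted 1:100 into pH 6.0 -URA galactose medium with 23 nl compound. Growth recovery read as OD600; NS1-free strain serves as control.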
Tb PYK inh: qHTS of Trypanosoma Brucei Inhibitors. pyruvate kinase (Trypanosoma brucei), Q57TT1. TbPYK enzyme, Kinase-Glo Plus ATP luminescence, 45 min. Potency, µM (doses to about 76.8 µM), hits mostly inhibitors. actives 0.12% (n = 410,000). AID 624173, 2012; further: nearly all actives have a fitted effect of over 50% in size
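ADP (130 uM final) triggers the TbPYK reaction after compound addition; incubation is 45 min at room temperature. Kinase-Glo Plus is then added and luminescence imaged. Normalized data are fitted to concentration-effect curves.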
RE007 growth inh: qHTS Assay for Inhibitors of the HIV-1 protein Vpr. actives 0.21% (n = 360,000). Potency, µM (top dose mostly 92.2 µM), most hits filed as inhibitors. S. pombe RE007 Vpr strain, BacTiter-Glo ATP luminescence, 24 h. AID 651644, 2012; active means well fitted falling curve with a large enough effect; inconclusive means small, poorly fitted or top-dose-only effect; inactive means no such curve, though single readings can be large or run the other way; further: nearly all actives have a fitted effect of over 50% in size
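Fission yeast RE007 carrying one integrated HIV-1 vpr copy, seeded at OD 0.01 in PMG+AL medium with 23 nL pinned compound. Grown 24 h at 30 degrees; viability read by BacTiter-Glo luminescence after 5 min.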
LmPK inhibitor: qHTS Assay for Inhibitors of Leishmania Mexicana Pyruvate Kinase (LmPK) | purified LmPK, Kinase-Glo ATP luminescence, 1 h | Potency, µM (series often up to 57.5 µM), usual class: inhibitors | actives 0.37% (n = 290,000) | AID 1721, 2009
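Kinase-Glo luminescence read after 1 h RT reaction of 0.1 nM LmPK with 0.5 mM PEP and 0.1 mM ADP. Activity scaled between uninhibited and enzyme-free controls.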
Hits are given with their value; – = inactive; ? = inconclusive; · = not tested or not shown; [ ] = dose if it differs, or a comment. Compounds with a hit are over-represented: about 3.5% of the library has one in this group of screens. Unless noted, the call rests on the fitted dose curve; in most records, active means well fitted curve in the direction sought with a large enough effect; inconclusive means small, poorly fitted or top-dose-only effect, or another doubt; inactive means no such curve, though single readings can be large; an effect the other way counts as inactive or inconclusive.

SMILES	Sm TGR block	Giardia FBPA inh	NS1 inh	Tb PYK inh	RE007 growth inh	LmPK inhibitor
O=C(Nc1cccc(C(=O)OCc2cc(=O)n3c4c(sc3n2)CCCC4)c1)c1cccc(F)c1	–	·	·	–	·	·
COc1ccc(N2C(=O)CC(Nc3cccc([N+](=O)[O-])c3)C2=O)cc1 (stereo not drawn)	?	–	–	–	–	–
CC1CCN(c2cc(N(C)CCO)c([N+](=O)[O-])c3nonc23)CC1	45µM	–	·	–	–	–
CCc1ccc(NC(=O)N2CCN(Cc3cc(=O)n4nc(-c5ccccc5OC)sc4n3)CC2)cc1	–	·	·	–	·	·
CCOc1ccc(-n2c(CCC(=O)O)ccc2-c2ccc(Br)cc2)cc1	?	·	·	–	·	·
O=C(NC(=S)Nc1ccc(Cl)cc1)c1cncc(Br)c1	·	·	·	–	–	·
O=C(C1=C[C@H](c2ccc(Br)cc2)C[C@H](OCCCCO)O1)N1CCN(Cc2ccc3c(c2)OCO3)CC1	–	–	–	–	–	–
COc1ccc2c(c1)Sc1ccccc1N2	22µM	–	·	–	?	–
Cc1cc(C)cc(NC(=S)NC(=O)C2CC2)c1	13µM	·	–	–	–	–
COc1cccc(N2C(=O)CC(N3CCC(C(N)=O)(N4CCCCC4)CC3)C2=O)c1 (stereo not drawn)	18µM	–	–	–	–	–
CC(C)(C)CN1CCNC(=O)C1CC(=O)N1CCOc2ccccc2C1 (stereo not drawn)	39.8µM	?	–	–	–	–
COCCNc1oc(-c2cccs2)nc1S(=O)(=O)c1ccc(C)cc1	–	–	–	–	–	–
O=C(/C=C/c1ccccc1[N+](=O)[O-])N1CCCCC1	–	–	·	–	–	–[11.5 µM]
CCOC(=O)c1c(C)oc2c1c(C=NCc1ccccn1)c(O)c1ccccc12	?	?	–	–	–	–
COc1cc2cc(NC(C)=O)cc(NCc3ccccc3)c2cc1OC	35µM	?	?	–	–	–
Cc1ccc(CNC(=O)C2CC(c3cc(C(F)(F)F)cc(C(F)(F)F)c3)=NO2)o1 (stereo not drawn)	18µM	–	–	–	–	–
COc1ccc(-c2n[nH]c(=S)n2-c2ccc(C)cc2)cc1	–	–	–	?	–	2µM
Cc1ccccc1-c1nc(CS(=O)(=O)CC(=O)Nc2c(C)cccc2C)c(C)o1	?	·	·	–	·	·
COc1ccc(-c2noc(CN3CCCC(OCc4ccccn4)C3)n2)cc1 (stereo not drawn)	35µM	–	–	–	–	–
O=C(NCC1CCCO1)c1sc(=S)n2c1[nH]c(=O)c1ccc(C(=O)N3CCCCC3)cc12 (stereo not drawn)	–	–	–	?	–	20µM
Cc1cccc(/C(N)=N/OC(=O)c2cccnc2)c1	–	–	–	–	–	22µM
Cc1ccc(CNC(=O)[C@H](C)[C@H]2C[C@]2(C)[C@H](NC(=O)OCc2ccccc2)c2ccccc2)o1	32µM	–	–	–	–	–
COc1ccc(CCNC(=O)C2CC(c3cccc([N+](=O)[O-])c3)=NO2)cc1 (stereo not drawn)	–	–	–	–	–	–
Cc1ccc(S(=O)(=O)NCCC(=O)Oc2ccc3ccc(=O)oc3c2)cc1	16µM	–	–	–	–	–
C/C(N[C@@H]1CSCC1O)=C1/C(=O)CC2[C@@H]1C2(C)C (stereo partly drawn)	·	–	·	·	·	·
SMILES	Sm TGR block	Giardia FBPA inh	NS1 inh	Tb PYK inh	RE007 growth inh	LmPK inhibitor
Cc1ccc(/C=C/C(=O)Nc2ccncc2)o1	8.91µM	–	–	–	–	–
CC(=O)c1ccccc1OCC(O)Cn1c(CO)nc2ccccc21 (stereo not drawn)	–	·	·	–	·	·
O=[N+]([O-])c1cccc2c([N+](=O)[O-])cccc12	–	·	·	–	–	·
CCN(CC)C(=O)c1c(NC(=O)c2ccccc2)sc(C)c1C	–	–	–	–	–	–
Cc1cccc(NC(=O)C2CCN(c3cnccn3)CC2)c1	–	·	·	–	·	·
Cc1cccc(N2C(=O)CC(Cn3nc(C)cc3C)C2=O)c1 (stereo not drawn)	–	–	–	–	–	–
Cc1cccc(C)c1NC(=S)NCc1ccncc1	28µM	–	–	–	–	–
Cc1ccc(S(=O)(=O)Cc2nc(-c3ccc(C(=O)NCc4ccccc4F)cc3)oc2C)cc1	7.9µM	·	·	·	·	·
COc1cccc(NC(=O)c2ccc(-c3ccc([N+](=O)[O-])cc3)o2)c1	25µM	–	–	–	–	–
CCc1ccc2[nH]c(=O)c(C(c3nnnn3CCOC)N3CCN(c4ccccc4)CC3)cc2c1 (stereo not drawn)	45µM	–	–	–	–	–
COc1ccc(/C=N/NC(=O)c2nc(-c3ccccc3)cc(-c3ccccc3)n2)cc1OC	–	–	–	–	–	–
Cc1ccc2c(c1)c1c(c(=O)n(-c3cccc(Cl)c3)c(=O)n1CC(=O)N1CCCC1)n2C	–	·	·	–	·	·
CCOc1cc(CN2CCC(n3nccc3NC(=O)C3CC3)CC2)ccc1O	39.8µM	–	–	–	–	–
O=C(/C=C/c1cccs1)Nc1nccs1	–	–	–	–	–	–
Cc1oc2ccc(O)c(CN3CCCCCC3)c2c1C(=O)Nc1cccc(C(F)(F)F)c1	–	·	·	–	·	·
CCOC(=O)c1noc2ncn(CC(=O)Nc3ccccc3OC)c(=O)c12	–	·	·	–	·	·
CCOC(=O)c1c(C)oc2c1c(C(c1cccnc1)N1CCOCC1)c(O)c1ccccc12 (stereo not drawn)	1.3µM	?	–	–	–	–
S=C(NCc1ccco1)Nc1ccccc1Cl	7.9µM	–	–	–	–	–
CCCCSc1nc(O)c(C2OC(=O)c3c2ccc(OC)c3OC)c(=O)n1C (stereo not drawn)	–	–	–	–	–	–
Clc1ccccc1Cn1c(/C=C/c2ccco2)nc2ccccc21	32µM	–	–	–	–	–
CCOc1ccc(-c2nnc(SCC(=O)NC3CC3)o2)cc1	–	·	·	–	–	·
Cc1nnsc1C(=O)NNc1ccc(C(C)(C)C)cc1	35µM	–	–	–	–	–
O=C(CCl)N1c2ccccc2SCC1c1ccccc1 (stereo not drawn)	2.8µM	–	–	–	–	–
Cc1cc(C)c(C(=O)/C=C/c2cccc3ccccc23)c(=O)[nH]1	–	–	–	–	–	–
CCOc1ccc(C2C(C(=O)c3ccc(C)o3)=C(O)C(=O)N2CCN2CCOCC2)cc1OC (stereo not drawn)	50µM	–	–	–	–	–
COc1cc(CN2CCc3ccccc3C2)ccc1O	20µM	?	–	–	–	–
O=C(CCNc1ccc(Cc2ccncc2)cc1)c1cccc([N+](=O)[O-])c1	–	–	–	–	35µM	–
COc1cccc(C2=NO[C@@H]3C(=O)N(Cc4ccccc4)C(=O)[C@H]23)c1OC	50µM	–	–	–	–	–
C[n+]1ccccc1/C=C/c1ccc(F)c(F)c1	–	–	–	–	–	–
COc1ccc(NC(=O)CSc2nc3cc(OC)c(OC)cc3c3nc(-c4ccccc4)nn23)cc1Cl	–	·	·	–	·	·
